Assay results taken from PubChem BioAssay (NCATS).
“And” between values parts separate entries of the source, which are not always exact repeats. Equal entries are not always repeated. Results filed as inconclusive are left out. The source made the active and inactive calls. Unless noted, calls follow the shape of the dose curve; as a rule, active = well fitted curve in the direction sought with a large enough effect; inconclusive = small, poorly fitted or top-dose-only effect, or another doubt; inactive = no such curve, though single readings can be large; an effect the other way counts as inactive or inconclusive.

Tests used:
[1] = molecular target: Glucocorticoid receptor (Homo sapiens) (UniProt P04150); assay: GR-GFP Redistribution (AID 450;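 active = compounds whose dose series gives a full or clear partial fitted curve of increased nuclear translocation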; also: potency is read from the fitted curve at half-maximal effect); conditions: U2OS GR-GFP nuclear translocation, laser cytometry, 2 h
Sequence of Glucocorticoid receptor (Homo sapiens) (P04150 whole entry, looked up, the tested form may be a part): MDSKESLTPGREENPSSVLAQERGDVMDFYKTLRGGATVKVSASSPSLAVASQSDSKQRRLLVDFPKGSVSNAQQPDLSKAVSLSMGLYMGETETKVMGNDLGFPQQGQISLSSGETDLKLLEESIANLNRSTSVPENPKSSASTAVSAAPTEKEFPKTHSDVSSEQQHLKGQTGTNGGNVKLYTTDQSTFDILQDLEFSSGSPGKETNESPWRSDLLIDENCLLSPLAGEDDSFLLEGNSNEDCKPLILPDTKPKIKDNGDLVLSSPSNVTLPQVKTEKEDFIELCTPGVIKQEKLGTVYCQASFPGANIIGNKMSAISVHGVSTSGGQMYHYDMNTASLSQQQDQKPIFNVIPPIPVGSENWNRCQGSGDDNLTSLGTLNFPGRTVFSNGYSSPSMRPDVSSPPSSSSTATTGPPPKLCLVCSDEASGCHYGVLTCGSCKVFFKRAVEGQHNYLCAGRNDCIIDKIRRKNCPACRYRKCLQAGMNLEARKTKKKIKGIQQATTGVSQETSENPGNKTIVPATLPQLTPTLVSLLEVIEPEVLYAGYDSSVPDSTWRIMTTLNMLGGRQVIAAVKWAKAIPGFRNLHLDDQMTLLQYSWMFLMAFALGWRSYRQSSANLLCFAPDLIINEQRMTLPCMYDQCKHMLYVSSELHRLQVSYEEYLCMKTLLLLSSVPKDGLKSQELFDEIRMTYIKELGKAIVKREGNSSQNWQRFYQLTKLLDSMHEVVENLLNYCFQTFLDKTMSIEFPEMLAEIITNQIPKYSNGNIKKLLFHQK

[2] = molecular target: Glucocorticoid receptor (Homo sapiens) (UniProt P04150); assay: GR-EFC Redistribution (AID 451; calls by dose curve; also: potency is read from the fitted curve at half-maximal effect); conditions: CHO-K1 GR-EFC translocation, beta-gal luminescence, 2 h
In short: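 Translocation of GR-ED fusion to nuclear EA restores b-gal, read by luminescence after 1 h room-temperature detection. Engineered CHO-K1 biosensor cells, 1,000/well, exposed 2 h at 37 C to titrations up to 46 uM final.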

[3] = molecular target: Mitogen-activated protein kinase 10 (Mus musculus) (UniProt Q61831); assay: JNK3 AlphaScreen Assay (AID 530; active = well fitted curve in either direction with a large enough effect, not every such curve was filed as active;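 also: kinase came from lysate of stimulated human HepG2 cells; signal reports phosphorylation of biotinylated GST-cJun 1-79 at Ser73 with 10 µM ATP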); conditions: JNK3 lysate, c-Jun phosphorylation; series mostly up to 25.6 µM
In short: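 Room-temperature AlphaScreen kinase assay; pre-activated HepG2 lysate as JNK3 source, biotin-GST-cJun(1-79) substrate, 10 uM ATP, compound 15 min preincubation.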

[4] = molecular target: 3',5'-cyclic-AMP phosphodiesterase 4B (Homo sapiens) (UniProt Q07343); assay: qHTS Assay for Inhibitors of PDE-IV (AID 607; active = well fitted activation curve with a large enough effect in the main read-out, with a control signal flat, not every such curve was filed as active); conditions: HEK293 ACTOne CNG channel cells, membrane potential fluorescence; series mostly up to 22.9 µM
Sequence of 3',5'-cyclic-AMP phosphodiesterase 4B (Homo sapiens) (Q07343 whole entry, looked up): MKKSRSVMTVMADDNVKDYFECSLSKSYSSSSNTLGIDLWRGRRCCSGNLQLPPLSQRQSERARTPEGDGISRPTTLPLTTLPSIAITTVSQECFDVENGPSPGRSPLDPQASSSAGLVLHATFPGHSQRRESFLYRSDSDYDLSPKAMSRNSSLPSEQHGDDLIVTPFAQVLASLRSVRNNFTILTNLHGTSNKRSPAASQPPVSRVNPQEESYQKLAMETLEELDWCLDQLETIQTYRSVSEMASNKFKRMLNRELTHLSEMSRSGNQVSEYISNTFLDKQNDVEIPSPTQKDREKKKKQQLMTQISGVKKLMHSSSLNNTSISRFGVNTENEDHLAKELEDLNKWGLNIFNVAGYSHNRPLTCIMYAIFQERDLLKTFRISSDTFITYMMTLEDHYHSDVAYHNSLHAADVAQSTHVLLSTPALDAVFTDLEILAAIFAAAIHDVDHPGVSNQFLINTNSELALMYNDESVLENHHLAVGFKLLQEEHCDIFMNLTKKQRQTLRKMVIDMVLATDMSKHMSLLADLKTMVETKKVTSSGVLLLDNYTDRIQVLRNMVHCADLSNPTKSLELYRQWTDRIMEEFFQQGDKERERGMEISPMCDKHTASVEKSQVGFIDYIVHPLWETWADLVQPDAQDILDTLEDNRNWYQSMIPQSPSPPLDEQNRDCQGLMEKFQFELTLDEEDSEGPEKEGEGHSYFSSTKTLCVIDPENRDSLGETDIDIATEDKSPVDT
In short: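 Cell-based read-out of cAMP via a modified cyclic nucleotide-gated channel and membrane potential dye (535/590 nm) in HEK293 cells expressing PDE4 endogenously. Compounds tested up to 22.9 uM final; 100 uM RO 20-1724 reference.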

[5] = Cell Viability - N2a (AID 540); conditions: N2a mouse neuroblastoma cell viability; series mostly up to 92.2 µM;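 also: cells exposed to compound for 40 h at 37 °C; nearly all actives have a fitted effect of over 45% in size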
In short: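 First, 1500 N2a cells per well incubate 5 hr at 37 °C; next, compounds are added and incubated 40 hr at 37 °C; finally CellTiter-Glo is added and luminescence read after 20 min, with AC50 derived by Hill modeling.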

[6] = Cell Viability - NIH 3T3 (AID 541); conditions: NIH 3T3 cell viability, qHTS; series mostly up to 92.2 µM;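 also: cells exposed to compound for 40 hours; nearly all actives have a fitted effect of over 25% in size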
In short: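 AC50 values reflect concentration-dependent loss of intracellular ATP in NIH 3T3 cells after 40 hr treatment in complete culture medium, quantified by luciferase-based luminescence.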

[7] = Cell Viability - HUV-EC-C (AID 542); conditions: HUV-EC-C endothelial cell viability, qHTS; series mostly up to 92.2 µM;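 also: cells exposed to compound for 40 hours; nearly all actives have a fitted effect of over 35% in size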
In short: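 Decrease in cellular ATP, quantified by luciferase luminescence, reflects toxicity in normal human vascular endothelial HUV-EC-C cells given compound for 40 hr in complete culture medium. Values are AC50s from concentration-response curves.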

[8] = Cell Viability - H-4-II-E (AID 543); conditions: H-4-II-E rat hepatoma viability; series mostly up to 92.2 µM;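 also: cells exposed to compound for 40 hours; nearly all actives have a fitted effect of over 35% in size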
In short: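 Here, cytotoxicity is measured in the rat hepatoma line H-4-II-E as loss of intracellular ATP after 40 hr compound treatment, detected by luciferase luminescence.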

[9] = Cell Viability - Renal Proximal Tubule (AID 545); conditions: renal proximal tubule cells viability, primary cells of rat origin; series mostly up to 91.7 µM;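 also: cells exposed to compound for 40 hours; nearly all actives have a fitted effect of over 40% in size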
In short: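 Primary rat renal proximal tubule cells (1000/well) were treated with compounds for 40 hr at 37 °C in complete medium. Intracellular ATP was measured by CellTiter-Glo luminescence, and AC50 values came from Hill-equation fits of concentration-response data.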

[10] = Cell Viability - Mesenchymal (AID 546); conditions: mesenchymal cells viability, qHTS; series mostly up to 91.7 µM;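 also: cells exposed to compound for 40 hours before reading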
In short: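 AC50 values reflect the drop in intracellular ATP in a human kidney mesenchymal line derived from normal glomeruli. Treatment lasts 40 hr at 37 °C in complete medium, and the signal comes from CellTiter-Glo luminescence.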

[11] = Cellular Toxicity (caspase-3) HepG2 (AID 654); conditions: HepG2 caspase-3 activation, luminescence, 0% = DMSO only, 100% = tamoxifen; series mostly up to 92.2 µM;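 also: cells exposed to compound for 16 hours before reading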
In short: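 qHTS, HepG2, 1500 cells/well, complete medium; cpd 16 h 37 °C; Caspase-Glo 3/7, 20 min RT; lum. Norm: DMSO vs 100 uM tamoxifen; AC50 Hill fit.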

[12] = Cellular Toxicity (caspase-3) Jurkat (AID 655); conditions: Jurkat caspase-3 activation, luminescence, DMSO = 0%, tamoxifen = 100%; series mostly up to 92.2 µM;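 also: cells exposed to compound for 16 h at 37 °C before reading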
In short: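 Jurkat cells (5000/well) in complete medium were treated with compounds for 16 hr at 37 °C, then Caspase-Glo 3/7 luminescence was read after 20 min at room temperature. Data normalized to DMSO (basal) and 100 uM tamoxifen (100%); AC50 from Hill fit.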

[13] = Cellular Toxicity (caspase-3) HUV-EC-C (AID 656); conditions: HUV-EC-C cells, caspase-3 activation (apoptosis), vehicle = 0, 100 µM tamoxifen = 100%; series mostly up to 92.2 µM
In short: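 HUV-EC-C endothelial cells, 1000/well, were pre-incubated 5 hr at 37°C, then exposed to compounds for 16 hr at 37°C. Caspase-Glo 3/7 luminescence was read after 20 min at room temperature. AC50 came from Hill fits, normalized to DMSO and 100 uM tamoxifen.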

[14] = Cellular Toxicity (caspase-3) SHSY5Y (AID 657); conditions: SH-SY5Y caspase-3 activation, DMSO zero, 10 µM staurosporine = 100%; series mostly up to 91.7 µM
In short: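 SH-SY5Y human neuroblastoma cells (1500/well) were treated with compounds for 16 h at 37 °C, then Caspase-Glo 3/7 luminescence was read after 1 h at room temperature. Data normalized to DMSO and 10 uM staurosporine; AC50 from Hill fits.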

[15] = Cellular Toxicity (caspase-3) BJ (AID 658); conditions: BJ fibroblasts, luminescence, normalized: DMSO 0%, staurosporine 100%; series mostly up to 91.7 µM
In short: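 Readout: Caspase-Glo 3/7 luminescence increase in BJ cells after 16 hr treatment at 37 °C. Staurosporine and tamoxifen served as positive controls; AC50 values came from Hill modelling of data normalized to DMSO and 10 uM staurosporine.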

[16] = Cellular Toxicity (caspase-3) MRC-5 (AID 659); conditions: MRC-5 cells, luminescence, normalized: DMSO 0%, 10 µM staurosporine 100%; series mostly up to 91.7 µM
In short: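 Concentration-dependent caspase 3/7 activation is measured in human normal lung fibroblasts (MRC-5) following 16-hour treatment. AC50 values come from standard Hill-equation modeling of luminescence normalized to DMSO and 10 uM staurosporine.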

[17] = Cellular Toxicity (caspase-3) Mesangial (AID 660); conditions: mesangial cells, normalized: DMSO 0%, 100 µM tamoxifen 100%; series mostly up to 91.7 µM;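 also: combined caspase 3 and 7 activity read by Caspase-Glo luminescence; cells exposed to compound for 16 h before the caspase read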
In short: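 Concentration-response qHTS: compound-induced rise in caspase 3/7 luminescence in human mesangial cells after 16 h, normalized to DMSO and 100 uM tamoxifen controls.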

[18] = Cellular Toxicity (caspase-3) SK-N-SH (AID 661); conditions: SK-N-SH caspase-3 activation, qHTS, DMSO as zero, staurosporine as full; series mostly up to 91.7 µM
In short: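 Caspase 3/7 activation is measured as a luminescence increase from aminoluciferin released by substrate cleavage in SK-N-SH cells after 16 hr compound treatment; values are AC50 from concentration-response curves.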

[19] = Cellular Toxicity (caspase-3) H-4-II-E (AID 663); conditions: H-4-II-E rat hepatoma, scaled: DMSO 0%, 100 µM tamoxifen 100%; series mostly up to 92.2 µM;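 also: cells exposed to compound for 16 hr before readout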
In short: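 Apoptosis induction is scored as increased luminescence from caspase 3/7 substrate cleavage in rat hepatoma H-4-II-E cells exposed to compound for 16 hr. Activity is scaled between DMSO and 100 uM tamoxifen.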

[20] = Cellular Toxicity (caspase-3) Hek293 (AID 664); conditions: HEK293 caspase-3 activation, DMSO = 0%, 100 µM tamoxifen = 100%; series mostly up to 92.2 µM;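 also: cells exposed to compound for 16 h at 37 °C before readout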
In short: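 Activation of caspase-3/7 is measured as increased luminescence from cleaved peptide-aminoluciferin substrate in HEK293 cells treated 16 hours at 37 °C. AC50 values come from Hill-equation fits of concentration-response data.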

Measured: Potency

CC(=O)[C@@]1(O)CC[C@H]2[C@@H]3C[C@H](C)C4=CC(=O)C=C[C@]4(C)[C@@]3(F)[C@@H](O)C[C@@]21C
inactive: [1] > 20.6 µM

Cc1c(NC(=O)c2cccnc2)c(=O)n(-c2ccccc2)n1C
inactive: [1] > 20.6 µM | [2] > 20.6 µM | [3] | [4]

CN(C(=O)c1c(O)c2ccccc2n(C)c1=O)c1ccccc1
inactive: [1] > 46 µM | [2] > 46 µM | [3] | [4]

NS(=O)(=O)c1ccc(C(=O)O)cc1
inactive: [1] > 46 µM and > 20.6 µM | [2] > 9.22 µM | [3] | [4]

COc1ccc(NS(=O)(=O)c2ccc(N)cc2)nn1
inactive: [1] > 20.6 µM | [2] > 20.6 µM | [3] | [4]

Cc1cc(NC(=O)C2=C(O)c3ccccc3S(=O)(=O)N2C)no1
inactive: [1] > 20.6 µM | [2] > 20.6 µM | [3] | [4]

CCCCOC(=O)c1ccc(N)cc1
inactive: [1] > 20.6 µM | [2] > 20.6 µM | [3] | [5] | [6] | [7] | [8] | [9] | [10] | [4] | [11] | [12] | [13] | [14] | [15] | [16] | [17] | [18] | [19] | [20]

CC(C)=CCC/C(C)=C/CO
inactive: [1] > 46 µM | [2] > 9.22 µM | [3] | [4]

O=C(O)c1ccccc1C(=O)Nc1ccc(S(=O)(=O)Nc2nccs2)cc1
inactive: [1] > 20.6 µM | [2] > 20.6 µM | [3] | [4]

Cc1cc(C)nc(NS(=O)(=O)c2ccc(N)cc2)n1
inactive: [1] > 20.6 µM | [2] > 20.6 µM | [3] | [5] | [6] | [7] | [8] | [9] | [10] | [4] | [11] | [12] | [13] | [14] | [15] | [16] | [17] | [18] | [19] | [20]

COc1ccc2cc(CCC(C)=O)ccc2c1
inactive: [1] > 20.6 µM | [2] > 20.6 µM | [3] | [4]

Cc1cccc(Nc2ccccc2C(=O)O)c1C
inactive: [1] > 20.6 µM | [2] > 20.6 µM | [3]

C[C@@H]1CCC[C@H](C)N1
inactive: [1] > 20.6 µM | [2] > 20.6 µM | [3] | [4]

Cc1c(NC(C)C)c(=O)n(-c2ccccc2)n1C
inactive: [1] > 20.6 µM | [2] > 20.6 µM | [3] | [4]

CCN(CC)CCOC(=O)C(c1ccccc1)c1ccccc1
inactive: [1] > 20.6 µM | [2] > 20.6 µM | [3]

NC(N)=NCCN1CCCCCCC1
inactive: [1] > 20.6 µM | [2] > 20.6 µM | [3] | [4]

CC1(C)S[C@@H]2[C@H](NC(=O)C(C(=O)O)c3ccccc3)C(=O)N2[C@H]1C(=O)O (stereo not given in full)
inactive: [1] > 20.6 µM

O=C(O)CCCc1ccccc1
inactive: [1] > 20.6 µM

CCCNC(C)(C)COC(=O)c1ccccc1
inactive: [1] > 20.6 µM | [2] > 20.6 µM | [3] | [4]

OC(CCN1CCCC1)(c1ccccc1)C1CCCCC1 (stereo not given)
inactive: [1] > 20.6 µM

C[C@@H](N)C(=O)O
inactive: [1] > 46 µM | [2] > 46 µM | [3]

CN/C(=C\[N+](=O)[O-])NCCSCc1csc(CN(C)C)n1
inactive: [1] > 20.6 µM | [2] > 20.6 µM | [3] | [4]

NC(=O)CC[C@@H](N)C(=O)O
inactive: [1] > 46 µM | [2] > 46 µM | [3] | [4]

NS(=O)(=O)c1cc2c(cc1C(F)(F)F)NCNS2(=O)=O
inactive: [1] > 20.6 µM | [2] > 20.6 µM | [3] | [4]

Cn1c([N+](=O)[O-])cnc1COC(N)=O
inactive: [1] > 20.6 µM | [2] > 20.6 µM | [3] | [4]

Cc1c(N(C)C)c(=O)n(-c2ccccc2)n1C
inactive: [1] > 20.6 µM | [2] > 20.6 µM | [3] | [5] | [6] | [7] | [8] | [9] | [10] | [4] | [11] | [12] | [13] | [14] | [15] | [16] | [17] | [18] | [19] | [20]

O=C1c2ccccc2S(=O)(=O)N1CCCCN1CCN(c2ncccn2)CC1
inactive: [1] > 46 µM | [2] > 46 µM | [3]

CC(=O)SC[C@@H](Cc1ccccc1)C(=O)NCC(=O)OCc1ccccc1
inactive: [1] > 20.6 µM | [2] > 20.6 µM | [3] | [4]

CC1CCc2cc(F)cc3c(=O)c(C(=O)O)cn1c23 (stereo not given)
inactive: [1] > 20.6 µM

CN1CCCN=C1COC(=O)C(O)(c1ccccc1)C1CCCCC1 (stereo not given)
inactive: [1] > 20.6 µM

CCN(CC)CCc1nc(-c2ccccc2)no1
inactive: [1] > 20.6 µM | [2] > 20.6 µM | [3] | [4]

CC(=O)NS(=O)(=O)c1ccc(N)cc1
inactive: [1] > 20.6 µM | [2] > 20.6 µM | [3] | [5] | [6] | [7] | [8] | [9] | [10] | [4] | [11] | [12] | [13] | [14] | [15] | [16] | [17] | [18] | [19] | [20]
